This is an account of results in the supplement of paper PMC6555819.

Common to all, as to experiment: PBM binding z-score (relative to random genomic background probes); higher = stronger binding; sequences stand for … in GC…GCGATTGACAGCGTAGAATGAAGG
In experiment [1] the test system is RARb homodimer (NR concentration 270 nM). Put shortly: (§1)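 Binding z-scores were set against random background probes. The data came from custom Agilent 4×180K protein-binding microarrays carrying double-stranded probes with 34-nt variable regions, incubated 1 h with ligand-free nuclear receptor dimers. Partner-specific antibodies detected binding, and scanned fluorescence was regression-normalized.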

Experiment [2] has as its system RARg:RXRa (NR concentration 270 nM, RXRa partner concentration 90 nM). Put shortly:
as §1

In experiment [3] the test system is RARg homodimer (NR concentration 270 nM). Put shortly: as §1
For experiment [4], the system named is RXRa DBDmut IVT, anti-RXR (DBD mutation: RXRa K156A/R161A, NR concentration 90 nM). An outline of the steps: as §1
Experiment [5] relates to RXRa homodimer (NR concentration 180 nM). Put shortly:
as §1

Experiment [6] has as its system THRa:RXRa (NR concentration 90 nM, RXRa partner concentration 90 nM). Put shortly: as §1
Experiment [7] has as its system THRa homodimer (NR concentration 90 nM). Put shortly: as §1
The subject of experiment [8] is VDR homodimer (NR concentration 270 nM). An outline of the steps: as §1

With ATACCAAGGTGATCGTAAGGTCGTTGATACTAAC, the PBM binding z-score in experiment [1] worked out at 2.01; in experiment [2], 2.35; in experiment [3], 0.817; in experiment [4], 0.559; in experiment [5], 1.68; in experiment [6] it was 3.44. Also, the PBM binding z-score in experiment [7] turned out to be 3.08; in experiment [8], 2.23.
As to TCTATTAGTTGAAGGGCAAACGACGAGTCCGTTT, the PBM binding z-score in experiment [1] came to 1.26; in experiment [2], 0.673; in experiment [3], 0.64; in experiment [4], 1.79; in experiment [5], 1; in experiment [6], 0.493. The PBM binding z-score in experiment [7] was 0.286; in experiment [8], 1.91.
Take TAGCCTAGGTCAGACCGGGCCAGTATACGCTATA: the PBM binding z-score in experiment [1] was 2.24; in experiment [2] it was 2.62; in experiment [3] it was 3.34; in experiment [4], -0.68; in experiment [5], 1.38; in experiment [6] it was 3.99. Besides, the figures for the PBM binding z-score in experiment [7] and in experiment [8] were -0.0936 and -0.324, respectively.
Turning to TCCCGGAGGACACGAAAGGTCAGAGCTCGACATC, the PBM binding z-score is 4.78 in experiment [1]; 4.89 in experiment [2]; 5.23 in experiment [3]; 0.811 in experiment [4]; 3.89 in experiment [5]; 3.88 in experiment [6]. Further, the PBM binding z-score came to 1.31 in experiment [7] and 0.948 in experiment [8].
As for ATACCAAGGTGATCGTGATGTCGTTGATACTAAC, the PBM binding z-score in experiment [1] amounted to 0.279; in experiment [2], 0.25; in experiment [3] it was 0.334; in experiment [4], 0.0865; in experiment [5], 0.28; in experiment [6], 0.81. The PBM binding z-score was found to be 0.541 in experiment [7] and 0.117 in experiment [8].
In the case of GCTTGTAGATCAAGGTTAGGAAAGACTAAGCTAA, the PBM binding z-score in experiment [1] was -0.185; in experiment [2], -0.139; in experiment [3] it was -0.0948; in experiment [4], -0.199; in experiment [5], 0.0572; in experiment [6], 0.576. Besides, the PBM binding z-score in experiment [7] was -0.327; in experiment [8], -0.0771.
Regarding CCTCGGAGGAGAGAAGGTCAGAGCTGTCCGCTTT, the PBM binding z-score is 2.71 in experiment [1]; 1.89 in experiment [2]; 1.69 in experiment [3]; -0.424 in experiment [4]; 1.89 in experiment [5]; 1.59 in experiment [6]. In addition, the PBM binding z-score in experiment [7] is -0.246; in experiment [8] it was -0.0749.
